In PubChem BioAssay (Tox21):
Records with an inconclusive call do not appear. A number with no mark means an inactive call. Calls come from the whole dose curve; as a rule, active = well fitted cell-killing curve with a large enough effect in the repeat runs; inconclusive = weak or mixed curves, or effect the other way; inactive = no such curve, though single readings can be large or run the other way.

Assay: qHTS assay to identify small molecule antagonists of the glucocorticoid receptor (GR) signaling pathway - cell viability counter screen (AID 720693); note: nearly all actives have a fitted effect of over 55% in size
Settings: GR-bla HeLa viability, CellTiter-Glo luminescence, 18 h, with 5 nM dexamethasone present; series mostly up to 58.5 µM; viability change, negative = cytotoxic: at the top concentration
% is set by controls: 0 for no effect and ±100 for the full control effect.

SMILES | viability change, negative = cytotoxic
ClCCCCl | 6.89% [at 78.9 µM]
COC(=O)[C@@H](N)CCCN/C(N)=N/[N+](=O)[O-] | -3.14%
CCOC(=O)c1ncn2c1CN(C)C(=O)c1c(I)cccc1-2 | -4.2%
CCN[C@@H](C)Cc1cccc(C(F)(F)F)c1 | -2.89%
CCN(CC)CCOC(=O)C(O)(c1ccccc1)c1ccccc1 | -5.51%
CCC(=O)OC1(c2ccccc2)CCN(C)CC1 | -13.3% [at 78.9 µM]
C[C@@H](N)[C@@H](O)c1ccccc1 | -3.32% [at 27 µM]
CCNc1nc(NCC)nc(SC)n1 | -0.693%
CCNc1nc(Cl)nc(NC(C)(C)C)n1 | -0.18%
CCOC(=O)N(C)N=O | 2.29%
CCCOc1nn(C(=O)NS(=O)(=O)c2ccccc2C(=O)OC)c(=O)n1C | 2.75%
CCN[C@@H](C)Cc1ccccc1 | -0.201% [at 78.9 µM]
C=C(C)[C@H]1CN[C@H](C(=O)O)[C@H]1CC(=O)O | 6.49%
CNC(=O)Oc1cc(C)c(N(C)C)c(C)c1 | -1.17%
CCN(CC)C1CCCCC1 | -3.63%
COc1ccccc1OC | 4.12%
Clc1nc(Cl)nc(Nc2ccccc2Cl)n1 | 10.7%
CN1COCN(Cc2cnc(Cl)s2)/C1=N\[N+](=O)[O-] | 0.285%
CCOP(=S)(OCC)Oc1ccc(Cl)cc1Cl | 8.43%
O=P(O)(O)c1ccccc1 | -2.04%
CCOC1Oc2ccc(OS(C)(=O)=O)cc2C1(C)C (stereo not given) | 3.16%
N#CC(Br)(Br)C(N)=O | -0.543%
CCCCS(=O)(=O)Cl | 7.18%
CC[C@H](O)C(C[C@H](C)N(C)C)(c1ccccc1)c1ccccc1 | -0.767% [at 78.9 µM]
CN(C)C1CCCCC1 | -2.25%
